Data reported in PubChem BioAssay AID1259313 (Sanford-Burnham Center for Chemical Genomics, 2017).
Hit rate of the full screen: of about 340,000 compounds, about 8,500 (2.5%) were called active. This excerpt belongs to a sample that is enriched for actives. Values without a mark were called inactive.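 How the source made its calls: active means melting temperature shift of at least 10% of the positive control shift, at one fixed dose; inactive means the rest.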

The compounds below were run on Glutamate receptor ionotropic, NMDA 3A (GRIN3A) ligand-binding domain (assay: binders of NR3A ligand-binding domain, primary screen, biophysical, differential scanning fluorimetry, uHTS (AID 1259313)). Details: NR3A LBD differential scanning fluorimetry, at 25 µM, active compounds read high, 0% = protein alone, 100% = glycine-bound protein.

Compound	Tm shift relative to glycine control
CCOC(=O)c1cc(=O)c2ccc(OCc3ccccc3)cc2o1	2.08%
COc1cccc(CNS(=O)(=O)c2ccc3c(c2)CC(C)N3C(C)=O)c1 (stereo not drawn)	2.23%
Cc1ccc(Sc2cc(C(=O)c3ccccc3C(=O)O)ccc2[N+](=O)[O-])cc1	2.48%
NC(=O)CC[C@@H]1NC(=O)[C@H](CO)NC(=O)c2cc([N+](=O)[O-])cc(I)c2NCC[C@@H](C(N)=O)NC1=O	-0.81%
COc1ccc(NC(=O)c2oc3ccc(S(=O)(=O)N4CCOCC4)cc3c2C)cc1	14.9% (active)
Cc1ccc(-n2c(C)cc(/C=N\NC(=O)CC(=O)NC(C)C)c2C)cc1	-0.09%
CC(C(=O)NC1CCCC1)N1CCN(S(=O)(=O)c2ccccc2Cl)CC1 (stereo not drawn)	16.8% (active)
O=C(O)c1ccccc1-c1ccccc1C(=O)Nc1ccccc1Br	-1.03%
O=C(N/N=C/c1c[nH]c2ccccc12)c1cc2ccccc2o1	28.7% (active)
Nc1ccc(SCCN2C(=O)c3ccccc3C2=O)cc1	-0.18%
CCc1ccccc1NC(=O)c1cc(-c2ccc3c(c2)OCO3)on1	0.47%
Cc1cc(N2C(=O)c3ccc(C(=O)NCc4ccccc4)cc3C2=O)no1	-0.54%
O=C(COC(=O)c1ccco1)Nc1ccc(Cl)cn1	-4.19%
Cc1cc(Cl)ccc1C(=O)C1CCCN(C(=O)CCN2CCCO2)C1 (stereo not drawn)	-1.36%
CCOC(=O)c1c(-c2cccc(C)c2)csc1NC(=O)c1c(-c2ccccc2)noc1C	-0.48%
C/C=C(/C)C(=O)O[C@@H]1c2cc3c(c4c2[C@@]2(CO4)C(=O)C(OC)=C(OC)C=C2C[C@@H](C)[C@H]1C)OCO3	0.32%
COC(=O)[C@]1(Cc2ccccc2)N[C@H](CN(C)S(=O)(=O)c2ccc(OC(F)(F)F)cc2)[C@@H]2C(=O)N(Cc3ccccc3)C(=O)[C@@H]21	18.1% (active)
CSc1nsc(SCC(=O)Nc2cc(C(=O)O)ccc2C)n1	1.25%
COc1ccc(C(CNC(=O)c2cccc(S(=O)(=O)Nc3ccccc3Cl)c2)N2CCOCC2)cc1 (stereo not drawn)	15.6% (active)
O=C1CC(NNc2ccccc2)C(=O)N1c1cccc(Cl)c1 (stereo not drawn)	-0.68%

Compound	Tm shift relative to glycine control
COc1ccc(C(=O)Nc2cccc(S(C)(=O)=O)c2)cc1	4.52%
COc1cc2ccccc2cc1C(=O)Nc1ccc(S(=O)(=O)Nc2cc(C)on2)cc1	-5.06%
CCN(CC)c1ccc(NC(=O)c2ccc(Cl)nc2)cc1	-1.3%
Cc1cc(C)c(NC(=O)CN2CCOCCOCCOCCOCC2)c(C)c1	0.86%
COc1ccccc1NC(=O)COC(=O)COc1ccccc1F	0.17%
COc1cccc(N(Cc2nnc3n2CCCCC3)C(=O)Nc2ccccc2F)c1	0.08%
O=C(CSc1ccc([N+](=O)[O-])cn1)Nc1ccc(N2CCOCC2)cc1	0.67%
CNc1nc(Nc2ccc(C)c(Cl)c2)nc(N)c1[N+](=O)[O-]	25.8% (active)
CCOc1cc(/C=C(/C#N)c2ccc(Cl)cc2)cc(Cl)c1OCC(=O)O	-1.37%
CCN(CC)CC(=O)c1c[nH]c2ccc(OC)cc12	-2.92%
C=C(C)Cn1c(C)cc(C)c(S(=O)(=O)c2ccccc2C)c1=O	2.34%
O=C(NCCOc1ccccc1F)Nc1ccc(Br)cc1	16.4% (active)
Cc1c(C=O)c2ccccc2n1CCOc1ccccc1	-1.12%
COc1cc(/C=N/O)cc(Br)c1OCc1cccc(Cl)c1	9.46%
COc1ccc(/C=C2/C(=O)OCc3cc(OC)c(OC)cc32)c(OC)c1	24.2% (active)
O=C(O)C(c1ccccc1)N1C(=O)/C(=C\c2ccc(-c3cccc(Cl)c3)o2)SC1=S (stereo not drawn)	27.7% (active)
COc1ccccc1C(=O)NC(=S)Nc1ccccc1N1CCCCC1	-4.34%
Oc1[nH]c2ccc(Br)cc2c1N=Nc1nn[nH]n1	4.42%
O=C1CC(c2c(F)cccc2Cl)C(n2cncn2)C(O)=C1C1NCCc2ccccc21 (stereo not drawn)	-0.39%
Cc1ccc(NC(=S)N2CCN(c3ncccn3)CC2)cc1C	-1.38%

Compound	Tm shift relative to glycine control
Cc1ccc(NC(=O)CSCC(=O)Nc2sccc2C#N)cc1	-2.55%
Oc1ccc(/C=N/Nc2ccc(C(F)(F)F)cn2)cc1O	21.1% (active)
CC1=C(C)CC(C(=O)NC(C)CCc2ccccc2)C(C(=O)O)C1 (stereo not drawn)	-2.66%
O=C(CCC(=O)c1cccs1)Nc1nc2ccccc2s1	-1.65%
CCN(CC(=O)Nc1c(F)cccc1F)C(=O)CN1c2cccc3cccc(c23)S1(=O)=O	-0.42%
CCCN(C(=O)CSc1nnc(N)s1)c1c(N)n(Cc2ccccc2)c(=O)[nH]c1=O	5.76%
O=C(c1cc(-c2ccc(Cl)s2)nc2ccccc12)N1CCOCC1	-0.91%
Cc1cc(NC(=O)COc2ccc([N+](=O)[O-])cc2)no1	1.03%
O=C(Nn1cc(C(=O)N2CCN(c3ccccc3F)CC2)c2ccccc2c1=O)c1cnccn1	-1.41%
CCOc1ccc(NC(=O)Nc2cc(C)ccc2OC)cc1	-2.2%
C#CCO[C@@H]1C[C@H](n2cnc3c(=O)[nH]c(NC(=O)C(C)C)nc32)O[C@@H]1CO	0%
CCCCn1c(N)c(N(CC)C(=O)c2ccccc2C(F)(F)F)c(=O)[nH]c1=O	-1.66%
Oc1ccc(N=Cc2sc3ccccc3c2Cl)cc1	15.5% (active)
Cc1ccccc1N/C(SCc1ccc(Cl)cc1)=C(/C#N)C(N)=O	-24%
O=C(CN1CCN(S(=O)(=O)c2ccc3ccccc3c2)CC1)NC(=O)NC1CCCCC1	-9.92%
Cc1cc(C)cc(NC(=O)C(c2ccccc2)N2CCN(CC(=O)N3CCCC3)CC2)c1 (stereo not drawn)	-1.19%
CCC(=O)Nc1ccc2nn(-c3ccc(F)cc3)nc2c1	-10.1%
CC(C)CCN1CCN=C1N(C)C	-0.97%
